Some test systems named below: HCT-15 colon; HT29 colon; SNB-75 CNS; SNB-19 CNS; U251 CNS; PC-3 prostate; SK-MEL-5 melanoma; UACC-62 melanoma; LOX IMVI melanoma; SK-MEL-2 melanoma; EKVX NSCLC; SN12C renal; UO-31 renal; TK-10 renal; ACHN renal; CAKI-1 renal; A498 renal; CCRF-CEM leukemia; MOLT-4 leukemia; SK-MEL-28 melanoma.
Holding throughout (assay): NCI-60 one-dose screen, 48 h (100 = growth as untreated, 0 = no growth, -100 = all killed)
Conditions in all cases: 10 µM unless noted

Compounds without any hit were thinned out: in the full panel of roughly 83,000, 20% have a hit.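 Interpretation: 100, growth as untreated; towards 0, rising growth inhibition; 0, no net growth; 0 to -100, cell death. Compounds scoring below 10 were considered active.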 A number with no mark means an inactive call. Activity calls are given as the source filed them.

For the compound `C=C(C)[C@@H]1CC[C@]2(C(=O)OC)CC[C@]3(C)[C@H](CC[C@@H]4[C@@]5(C)C/C(=C/NC(N)=S)C(=O)C(C)(C)[C@@H]5CC[C@]43C)[C@@H]12`, the growth in the assay with HCT-15 colon is 92.8%; in the assay on HT29 colon, 71%; in the assay on SNB-75 CNS, 118%; with SNB-19 CNS it was 97.1%; with U251 CNS it was 90.7%; in the assay with PC-3 prostate, 67.6%. In addition, the growth in the assay with SK-MEL-5 melanoma was 87.1%; with UACC-62 melanoma, 87.4%; in the assay on LOX IMVI melanoma, 90.2%; in the assay with SK-MEL-2 melanoma it was 103%; in the assay with EKVX NSCLC, 91.3%; in the assay on SN12C renal it was 58.9%. Besides, the growth with UO-31 renal is 73.4%; in the assay on TK-10 renal, 111%; in the assay with ACHN renal, 77.6%; with CAKI-1 renal, 66.4%; with A498 renal, 114%; in the assay with CCRF-CEM leukemia, 84.7%. Also, the growth in the assay on MOLT-4 leukemia is 70.3%.

Take `CC(=O)Nc1nc2ccc(NS(=O)(=O)c3cccc4c(N(C)C)cccc34)cc2[nH]1`: the growth is 72.9% in the assay on HCT-15 colon; 63% with HT29 colon; 31% in the assay with SNB-75 CNS; 52.3% in the assay on SNB-19 CNS; 70.2% with U251 CNS; 60.2% with PC-3 prostate. Moreover, the growth in the assay on SK-MEL-5 melanoma is 21.5%; in the assay on UACC-62 melanoma, 27.3%; with LOX IMVI melanoma, 53.6%; with SK-MEL-28 melanoma, 57.9%; in the assay on SK-MEL-2 melanoma, 80.8%; with EKVX NSCLC, 75.9%. Also, the growth in the assay with SN12C renal is 69.8%; with UO-31 renal, 68.4%; with TK-10 renal, 102%; with ACHN renal it was 75.7%; in the assay on CAKI-1 renal, 42.7%; with A498 renal it was 2.64% (active). Further, the growth in the assay with CCRF-CEM leukemia is 47.9%; in the assay with MOLT-4 leukemia, 59.4%.

In the case of `CC12CCC3c4ccccc4CCC3(CO1)C2` (stereo unspecified), the growth with HCT-15 colon was 108%; in the assay with HT29 colon, 100%; in the assay with SNB-75 CNS, 89.7%; in the assay with SNB-19 CNS, 114%; in the assay on U251 CNS it was 107%; in the assay on PC-3 prostate, 88%. Also, the growth in the assay with SK-MEL-5 melanoma was 102%; with UACC-62 melanoma, 105%; in the assay on LOX IMVI melanoma it was 101%; in the assay with SK-MEL-2 melanoma it was 109%; in the assay with EKVX NSCLC it was 107%; in the assay with SN12C renal it was 98.3%. Also, the growth with UO-31 renal was 117%; in the assay on TK-10 renal it was 110%; in the assay on ACHN renal, 98.4%; with CAKI-1 renal, 101%; in the assay on A498 renal, 78.9%; with CCRF-CEM leukemia it was 86.9%. For the same compound, the growth with MOLT-4 leukemia was 89.3%.

Take `CCOC(=O)c1c2c(n3ccc(C)cc13)C(=O)c1ccccc1C2=O`: the growth in the assay on HCT-15 colon was 85.2%; with HT29 colon, 87.8%; in the assay with SNB-75 CNS it was 100%; with SNB-19 CNS it was 98.4%; with U251 CNS, 92.8%; in the assay with PC-3 prostate, 78%. The growth is 82.1% in the assay with SK-MEL-5 melanoma; 92.6% in the assay with UACC-62 melanoma; 94% with LOX IMVI melanoma; 111% with SK-MEL-28 melanoma; 90.2% in the assay with SK-MEL-2 melanoma; 91.2% in the assay on EKVX NSCLC. Besides, the growth was 95.8% in the assay on SN12C renal; 60.6% with UO-31 renal; 103% with TK-10 renal; 96.4% with ACHN renal; 80.1% with CAKI-1 renal; 83.8% in the assay with A498 renal. The growth in the assay on CCRF-CEM leukemia is 99.9%; in the assay with MOLT-4 leukemia, 89.9%.

For `Oc1ccc(CCn2c(O)c(/C=C3\CN=c4ccccc4=N3)sc2=S)cc1`, the growth was 35.2% in the assay on HCT-15 colon; 62% with HT29 colon; 23.2% in the assay with SNB-75 CNS; 82.2% in the assay on SNB-19 CNS; 80.3% in the assay on U251 CNS; 60.2% in the assay with PC-3 prostate. Also, the growth with SK-MEL-5 melanoma was 88.3%; with UACC-62 melanoma, 58%; with LOX IMVI melanoma, 10.2%; in the assay with SK-MEL-2 melanoma it was 91.5%; with EKVX NSCLC it was 80.8%; in the assay with SN12C renal, 47.5%. The growth in the assay on UO-31 renal is 28.9%; with TK-10 renal, 30.8%; in the assay on ACHN renal it was 54.3%; in the assay on CAKI-1 renal it was 34.3%; with A498 renal, 37.3%; with CCRF-CEM leukemia, 7.79% (active). Moreover, the growth with MOLT-4 leukemia was 35.9%.

Take `C#CCOc1cccc(Nc2ncnc3ccc(NC(=O)CCl)cc23)c1`: the growth with HCT-15 colon is -41.6% (active); in the assay on HT29 colon, -78.6% (active); in the assay with SNB-75 CNS it was 28%; in the assay on SNB-19 CNS it was -23.7% (active); in the assay on U251 CNS it was -60.7% (active); in the assay on PC-3 prostate it was -59.3% (active). The growth in the assay on SK-MEL-5 melanoma is -92.8% (active); in the assay with UACC-62 melanoma, -67.5% (active); with LOX IMVI melanoma, -75.4% (active); in the assay on SK-MEL-2 melanoma, -47.9% (active); with EKVX NSCLC it was -45.2% (active); with SN12C renal, -24.7% (active). The growth in the assay with UO-31 renal was -87.8% (active); in the assay on TK-10 renal, -60.8% (active); with ACHN renal, -80.8% (active); in the assay on CAKI-1 renal it was 1.72% (active); with A498 renal it was -2.12% (active); in the assay with CCRF-CEM leukemia it was -56.9% (active). In the assay with MOLT-4 leukemia, the growth is -25.1% (active).

In the case of `CC1=C(Nc2ccc(N3CCN(C)CC3)cc2)C(=O)c2cncnc2C1=O`, the growth with HCT-15 colon was 94.2%; with HT29 colon, 112%; with SNB-75 CNS, 131%; in the assay on SNB-19 CNS, 97.3%; in the assay with U251 CNS, 83.6%; in the assay with PC-3 prostate, 21.7%. Also, the growth in the assay on SK-MEL-5 melanoma was 81.5%; in the assay on UACC-62 melanoma it was 93.8%; in the assay with LOX IMVI melanoma, -13.6% (active); in the assay with SK-MEL-28 melanoma, 121%; in the assay with SK-MEL-2 melanoma, 109%; in the assay with EKVX NSCLC it was 98.3%. Also, the growth in the assay with SN12C renal is 98.5%; in the assay with UO-31 renal it was 86.2%; with TK-10 renal, 142%; in the assay on ACHN renal, 6.25% (active); in the assay with CAKI-1 renal, 87.9%; in the assay on A498 renal, 113%. Further, the growth in the assay on CCRF-CEM leukemia is 5.93% (active); in the assay with MOLT-4 leukemia, -11.9% (active).
